Assay results from PubChem BioAssay AID686970 (National Center for Advancing Translational Sciences (NCATS), 2013).
About 6,000 (1.7%) of roughly 360,000 compounds were called active. A call without a number means that no potency is given here. Roughly 8% stayed inconclusive and do not appear here. The sample holds actives, similar compounds and a random draw of the others, so the mix is not that of the screen. Calls come from the whole dose curve; as a rule, active = well fitted cell-killing curve with a large enough effect; inconclusive = small, poorly fitted or top-dose-only effect, or effect the other way; inactive = flat fitted curve, though single readings scatter.

assay: qHTS for induction of synthetic lethality in tumor cells producing 2HG: qHTS for the HT-1080-NT fibrosarcoma cell line; details: HT-1080-NT fibrosarcoma viability, CellTiter-Glo ATP luminescence, 48 h; series mostly up to 46.1 µM;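 note: NT is the 2HG producing partner of a matched IDH1 knockdown line; nearly all actives have a fitted effect of over 55% in size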
Method in brief: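 Toxicity toward the 2HG-producing NT line was scored as %Activity, normalised to DMSO and no-cell wells, from CellTiter-Glo luminescence after 48 hours' treatment.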
Potency is the fitted concentration of half-maximal effect.

SMILES | Potency
CCOC(=O)c1c(C)[nH]c2c1-c1ccccc1C(=O)C2=O | 2.91 µM (active)
CCc1nc2c(OCC(=O)C(C)(C)C)cccn2c1N(C)C(=O)c1ccccc1F | inactive
N=c1c2c(-c3ccccc3)c(-c3ccccc3)oc2ncn1Cc1ccco1 | 23.1 µM (active)
COc1ccc(COC[C@H](CC(C)C)N2CCN(C(=O)c3cccc(C(F)(F)F)c3)CCC2=O)cc1 | inactive
c1ccc2c(c1)nnn2-c1ccncc1 | inactive
O=C(CCl)N(Cc1cccc([N+](=O)[O-])c1)c1cccc(Cl)c1 | 6.51 µM (active)
Cc1ccc(S(=O)(=O)N2C[C@H]3n4c(=O)ccc(=O)n4C[C@H](OC(=O)NC4CCCC4)[C@@]3(O)C2)cc1 | inactive
COc1ccc(CC(N)c2csc(NC(=O)Nc3ccc(C(C)C)cc3)n2)cc1 (stereo not drawn) | 18.4 µM (active)
CC(C)(C)OC(=O)N1CCN(C(=O)c2[nH]c(C(F)(F)F)nc2-c2ccccc2)CC1 | inactive
CNS(=O)(=O)c1ccc2c(c1)[nH]c(=S)n2C | inactive
COc1ncnc2c1ncn2CCCNCCN1CCOCC1 | inactive
Cc1cc(C(=O)CCl)c(C)n1CC1COc2ccccc2O1 (stereo not drawn) | 14.6 µM (active)
COc1cccc(/C=C2\SC(=S)N(CCCC(=O)N3CCOCC3)C2=O)c1 | inactive
O=C(CCCOc1ccc(Cl)cc1Cl)NNC(=O)C1CCC1 | inactive
COc1cc(C#Cc2ccc3cc(CCCO)oc(=O)c3c2)cc(OC)c1 | 4.61 µM (active)
O=C1COc2ccc(S(=O)(=O)Nc3ccc(OC(F)(F)F)cc3)cc2N1 | inactive
O=C(O)c1ccc(NC(=O)c2ccc(COc3ccc(Cl)cc3)o2)cc1 | inactive
Fc1cccc(Cc2c(-c3ccc(Cl)cc3)nc3ccc(Cl)cn23)c1 | inactive
Cc1nc2c(OCc3ccc(Cl)cc3)cccn2c1N(C)Cc1cccs1 | 16.4 µM (active)
COc1ccccc1N1CCN(C(=O)c2c(-c3c(Cl)cccc3Cl)noc2C)CC1 | inactive
Clc1ccc(-c2cc(-c3ccccn3)on2)c(Cl)c1 | inactive
CCCOc1ccc(C(=O)CCC(=O)OC(C)C(=O)Nc2ccc(NC(C)=O)cc2)cc1 (stereo not drawn) | inactive
COc1ccc2sc(N(CCCN(C)C)C(=O)c3ccc(S(=O)(=O)N(C)C4CCCCC4)cc3)nc2c1 | inactive
Cc1cc(C)cc(OCC(=O)NCc2cc(C)nc3ccccc23)c1 | inactive
Cc1cc(C)c2c(=O)n3c(nc2c1)C(CC(C)C)NC(=O)c1cc2ccccc2cc1-3 (stereo not drawn) | inactive

SMILES | Potency
COc1ccc(C(C)(C)C)cc1NC(=O)CN(C)C1=NS(=O)(=O)c2ccccc21 | inactive
O=C(Nc1ccc(Br)cn1)C1CCN(S(=O)(=O)c2cccs2)CC1 | 9.2 µM (active)
CCN(CC)CCn1c2ccc(Cl)cc2c2nc(C)sc21 | 28.2 µM (active)
CC(C)C[C@@H]1COc2cc(N3CCC[C@@H]3CO)ccc2S(=O)(=O)N1 | inactive
COc1cccc(-c2cc(NC(C)=O)c3ncc(-c4cccc(C(C)=O)c4)n3c2)c1 | inactive
COc1ccc(CNc2nc(NCc3ccc(OC)cc3)c3ncn(C4CCCC4)c3n2)cc1 | 7.31 µM (active)
COc1ccccc1N1CCN(C(=O)c2cc(=O)c3cc(C)cc(C)c3o2)CC1 | 0.0206 µM (active)
Cc1cc(C(C)(C)C)cc(C)c1N | inactive
CC(C)(C)C1CCC(=O)N2CCC[C@]2(c2ccccc2)C1 (stereo partly drawn) | inactive
O=C(NCCc1ccc(Cl)cc1)c1cccc(N2CCCC2=O)c1 | inactive
CCCC(=O)N1CCC1(C)C(=O)NCc1ccc(C(C)C)cc1 (stereo not drawn) | inactive
Cc1cccc(NC(=O)c2nc(S(=O)(=O)Cc3ccccc3)ncc2Cl)c1 | 6.51 µM (active)
CS(=O)(=O)c1cccc(-c2ccc3nncn3c2)c1 | inactive
Cc1ccccc1NC(=O)CSc1nc2ccc(Nc3nc(N4CCOCC4)nc(N4CCOCC4)n3)cc2s1 | inactive
CC(C)Cc1ccc(-c2cc3nc(NCc4cccc(Cl)c4)ccn3n2)cc1 | 23.1 µM (active)
COc1ccc(C(=O)OCC(=O)Nc2cccc(C(C)=O)c2)cc1OC | inactive
Oc1ccc(N2CCN(C(=S)NCc3ccccc3)CC2)cc1 | 9.2 µM (active)
Cc1cccc(NS(=O)(=O)c2ccc(-c3cnc(C4CC4)o3)cc2)c1 | 5.17 µM (active)
Cc1ccc(-c2nc3c(Cl)cc(C(F)(F)F)cn3c2Cc2cccc(Cl)c2)cc1 | inactive
O=C1/C(=C/c2cccs2)CCc2ccccc21 | inactive
CC1(C)N=C(N)NC(Nc2ccc(Cl)cc2)=N1 | inactive
COC(=O)C[C@H]1C=C[C@H](NC(=O)c2ccc(F)cc2)[C@@H](CO)O1 | inactive
C=CCOc1cccc(C2C(C(=O)c3ccc(C)o3)=C(O)C(=O)N2CCN2CCOCC2)c1 (stereo not drawn) | inactive
CC(=O)c1cccc(-c2cnc3c(NC=O)cc(-c4cccc(C(=O)N(C)C)c4)cn23)c1 | inactive
CC1(C(=O)NCc2ccccc2)CSCC(=O)N1CCCn1ccnc1 (stereo not drawn) | inactive

SMILES | Potency
CC1=C(C(=O)N2CCOCC2)CC(CC(=O)NCc2cccc3ccccc23)C(=O)N1CCC1=CCCCC1 (stereo not drawn) | inactive
Cc1cc(C)cc(NS(=O)(=O)Cc2ccccc2)c1 | inactive
O=C(CCN1CCCCC1)Nc1ccc(F)c(F)c1 | inactive
Cc1cc(C)c(S(=O)(=O)NN=C2c3ccccc3[C@H]3Cc4csc[n+]4[C@@H]23)c(C)c1 | inactive
CC(=O)Nc1ccc(C=CC(=O)c2ccc([N+](=O)[O-])cc2)cc1 | inactive
CCCOc1ccc(/C=N/NC(=O)C2CC2)c(OCCC)c1 | inactive
Cc1ccc([C@H]2C[C@H](O)[C@@H](n3cc(COC(=O)c4ccccc4)nn3)CN2C(=O)C2CCCCC2)cc1 | inactive
CC(=O)NC(c1cccc(F)c1)c1nc(-c2cccc(F)c2)cs1 (stereo not drawn) | inactive
COc1ccc(NC(=O)COC(=O)C2COc3ccccc3O2)cc1 (stereo not drawn) | inactive
CCCCN(CCCC)CC(O)Cn1c2ccccc2c(=O)c2ccccc21 (stereo not drawn) | inactive
CC1(C(=O)Nc2ccc3c(c2)OCCO3)CSCC(=O)N1CCOc1ccccc1 (stereo not drawn) | inactive
CC1(C(=O)NS(=O)(=O)c2ccc(Cl)cc2)CCN1C(=O)CC1CCCC1 (stereo not drawn) | inactive
CCOC(=O)C1(C)CCCN(C(=O)c2ccc(N(C)C)cc2)C1 (stereo not drawn) | inactive
COC(=O)C[C@@H]1C=C[C@@H](NS(=O)(=O)c2cccc(OC)c2)[C@@H](CO)O1 | inactive
COc1ccc(C2CC(c3ccc([N+](=O)[O-])cc3)=NN2C(C)=O)cc1 (stereo not drawn) | inactive
CCCCN1CC(C)(C)[C@H](CC(=O)Nc2ccc(Br)cc2)C1=O | inactive
COc1ccc(-c2ccc(C(=O)NCCN3CCOCC3)c3occc23)c(C)c1 | 16.4 µM (active)
C[C@@H]1CN([C@@H](C)CO)C(=O)c2cc(Br)cnc2O[C@H]1CN(C)Cc1ccc(-c2ccccc2)cc1 | inactive
CC(C)(C(=O)N1CCC1(C)C(=O)NS(=O)(=O)c1ccc(Br)cc1)c1ccccc1 (stereo not drawn) | inactive
COc1ccc(C2CC(c3ccccc3)=NN2C(=O)COC(=O)COc2ccccc2)cc1 (stereo not drawn) | inactive
COC(=O)COc1cccc2c(=O)n(CC(=O)NCCc3ccc(OC)c(OC)c3)ccc12 | inactive
c1ccc2c(NC3C4CC5CC(C4)CC3C5)nc(N3CCOCC3)nc2c1 (stereo not drawn) | 14.6 µM (active)
COc1ccccc1N1CCN(C(=O)c2ccc(Cl)c(S(=O)(=O)N3CCCC3)c2)CC1 | inactive
COc1ccccc1CNC(=O)c1cc(-c2cc(F)ccc2OC)n[nH]1 | inactive
CCOC(=O)c1cc(-c2sc(NC(=O)c3ccccc3)nc2C)n(CCO)n1 | inactive

SMILES | Potency
Oc1ccccc1N1CCN(C(=S)NCc2ccccc2)CC1 | inactive
COc1cccc(/C=N/Nc2ncc(C(F)(F)F)cc2Cl)c1O | 16.4 µM (active)
COc1cc(F)ccc1-c1cc(C(=O)NCC2CCCCC2)[nH]n1 | inactive
CC1C(=O)N(Cc2cn(CC3CCCCC3)nn2)CCS(=O)(=O)N1Cc1ccc(-c2cccc(N(C)C)c2)cc1 (stereo not drawn) | inactive
CCc1nc2ccc(C(=O)N3CCC(O)(Cc4ccccc4)CC3)cn2c1N(C)C(=O)Cc1ccccc1 | inactive
CC(=O)c1cccc(-c2cnc3c(NC=O)cc(-c4ccccc4Oc4ccccc4)cn23)c1 | inactive
Cc1ccc(S(=O)(=O)NN=C2CC(C)(C)CC(=O)C2(C)C)cc1 | inactive
COc1ccc(CCNC(=O)NS(=O)(=O)c2ccc(C)cc2)cc1OC | inactive
CS(=O)(=O)Nc1cccc(-c2cn3ccccc3n2)c1 | inactive
Cc1cc(C)c(NC(=O)c2oc3ccccc3c2COc2ccccc2)c(C)c1 | inactive
CC1CCCCN1CCCNC(=O)Cn1ncc2c([nH]c3ccccc32)c1=O (stereo not drawn) | inactive
CCCCCNC(=O)C(c1ccc(OC)cc1)n1c(=O)c(-c2ccccc2)nc2ccccc21 (stereo not drawn) | inactive
CCOC(=O)C(C(=O)c1ccccc1)C(c1ccccc1)c1nccc2ccccc12 (stereo not drawn) | inactive
CCOC(=O)N1CCN(C(c2ccnc3ccccc23)c2nnnn2-c2c(C)cccc2C)CC1 (stereo not drawn) | inactive
COc1cccc(/C=N/NC(=O)CNC(=O)c2ccc(S(=O)(=O)N3CCOCC3)cc2)c1OC | inactive
O=C(COC(=O)c1cncc(Br)c1)Nc1ccc(S(=O)(=O)N2CCOCC2)cc1 | inactive
COc1ccc(CCNC(=O)c2c(C)nn(-c3ccccc3)c2Cl)cc1 | inactive
Cc1nnc(SC(C)C(=O)c2c[nH]c3ccccc23)n1C1CC1 (stereo not drawn) | inactive
COc1ccc2[nH]c(=O)c(CN(Cc3nnnn3CCc3ccccc3)CC3CCCO3)cc2c1 (stereo not drawn) | inactive
O=C(Nc1ccc(N2C(=O)c3cccc4cccc(c34)C2=O)cc1)c1ccc(N2CCCCC2)c([N+](=O)[O-])c1 | inactive
CCc1ccc2nc(N(CCCN(C)C)C(=O)c3ccc4c(c3)OCCO4)sc2c1 | 20.6 µM (active)
O=C(NCc1cccnc1)c1ccc2nc([C@@H]3O[C@H](CO)[C@H](O)[C@H](O)[C@H]3O)[nH]c2c1 | inactive
CCC1OC(C2CC2)CC2=C1C(=O)OC(C)(C)O2 (stereo not drawn) | inactive
